Measured values taken from PubChem BioAssay (NCI).
Where “and” joins values, the source holds several entries; their conditions need not be identical. Equal entries are not always repeated. This is part of a sample that, as a whole, favours compounds with a hit. Of some 83,000 tested, about 20% had one in any assay.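 Growth was measured after 48 h exposure to one concentration of compound in 96-well plates. Values under 10 count as active.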 Calls of active or inactive are those of the source.

test system: HL-60(TB) leukemia; test: NCI-60 one-dose screen, 48 h (100 = growth as untreated, 0 = no growth, -100 = all killed); conditions: 10 µM unless noted

SMILES | growth
Cc1ccc(-c2cc(-c3cccc(Nc4ccnc5cc(Cl)ccc45)c3)nc3nc(N)[nH]c(=O)c23)cc1 | 58% (inactive)
CCCCC(=O)c1ccco1 | 103% (inactive)
CCCCCCCCCCCCCCCCOP(=O)([O-])OCC[N+](C)(C)C | -29.6% (active)
N/C(=N\C(N)=N\c1nc2ccccc2s1)c1cccc(Br)c1 | 95.4% (inactive)
Nc1cc2c(cc1N)-c1ccccc1C2 | 7.76% (active) and 64.3% (inactive)
CN(C)c1ccc(/C=C/C=N/NC(=O)c2cc(O)c(O)c(O)c2)cc1 | 84.2% (inactive)
NC(N)=NC1CCCCC1 | 94.4% (inactive)
Cc1ccc2nc(-c3c(N)n[nH]c3CCCO)[nH]c(=O)c2c1 | 108% (inactive)
CC[C@]12CN3CCc4c([nH]c5ccccc45)[C@@](C(=O)OC)(c4cc5c(cc4OC)N(C)[C@H]4[C@@](O)(C(=O)OC)[C@H](OC(C)=O)[C@]6(CC)C=CCN7CC[C@]54[C@@H]76)CC(C3)[C@H]1O2 (stereo partly specified) | -1.28% (active)
CCOC(=O)c1ccncc1 | 97.3% (inactive)
Cc1cc(=O)[nH]c(N=Nc2c(O)[nH]c3ccccc23)n1 | 79.8% (inactive)
O=C1/C(=C\c2cn(C(=O)c3ccc(Cl)cc3)c3ccccc23)c2ccccc2N1c1c(Cl)cccc1Cl | 103% (inactive)
CC/C=C\C[C@H]1C/C=C2/C(=O)C=C[C@@H]2C/C=C\CCCC(=O)O1 | -27.2% (active)
Cn1cc(-c2csc(-c3cn(CCCN4CCCCC4)c4ccc(Br)cc34)n2)c2cccnc21 | 0.828% (active)
C=CC[N+]1(CCO)CCN=C1CCCCCCCCCCCCC (stereo unspecified) | -31.8% (active)
COC(=O)c1cc(-c2ccc(C)cc2)n(C(=O)CSc2nc3sc(C(N)=O)c(C)c3c(=O)n2Cc2ccccc2)n1 | 106% (inactive)
C[C@H]1[C@H]2[C@H]3CC[C@@H]4[C@@]5(C)C/C(=C/c6cccnc6)C(=O)C(C)(C)[C@@H]5CC[C@@]4(C)[C@]3(C)CC[C@]23CO[C@]1(C)[C@@H](C(=O)/C=C\c1cccnc1)C3 | 14.5% (inactive)
Nc1nc2c(c3ncccc13)C(c1ccc(Cl)c(Cl)c1)Cc1ncccc1-2 (stereo unspecified) | -7.14% (active)
CC1(C)Cc2c(sc3ncn4nc(-c5ccc(O)cc5)nc4c23)CO1 | 62.1% (inactive)
COc1ccc(-c2ccc(C)n2-c2ccc(-c3nc4ccccc4s3)cc2)cc1 | 53.5% (inactive)
COc1ccc2c(O)c(/C=C3\N=Nc4ncccc43)oc2c1C[C@H]1CCNC[C@H]1F | -45.4% (active)
O=C1NC(=S)S/C1=C\c1cc(Br)ccc1O | 83.9% (inactive)
O=C(NC(=S)Nc1ccc(-c2nc3ccccc3[nH]2)cc1)c1ccc2ccccc2c1 | 40.7% (inactive)
CC(=O)Nc1ccc(C(=O)/C=C/c2ccc(N(C)C)cc2)cc1 | 104% (inactive)
COc1ccc(NS(=O)(=O)N2CCCCC2)cc1 | 115% (inactive)
O=C(CSc1nnc2n1S(=O)(=O)c1ccccc1N2c1ccccc1)Nc1nc2ccc(F)cc2s1 | 106% (inactive)
